PubChem BioAssay AID624330 (Southern Research Specialized Biocontainment Screening …, 2012)
Screen size: about 340,000 compounds; about 2,100 (0.62%) were called active.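 Rule for the calls: active = first-screen hits whose inhibition reached a set limit at any dose in the follow-up dose series; inconclusive = inhibition above the set first-screen limit but never retested; inactive = the rest.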 A selection follows. Potency and affinity values are given separately.

The molecules below were run against Rac GTPase-activating protein 1 (Homo sapiens) (UniProt Q9H0H5) (assay: MgcRacGAP GTPase-activating activity inhibitors, confirmation, biochemical, ADP Hunter fluorescence, primary and confirmatory (AID 624330;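 note: fluorescence reports GDP produced by GAP-driven GTP hydrolysis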)). Conditions: MgcRacGAP-stimulated Rac1 GTP hydrolysis, at 30 µM, stronger effect = higher value, GST-tagged Rac1 F28L mutant substrate.
Rac GTPase-activating protein 1 (Homo sapiens), sequence (Q9H0H5 whole entry, looked up): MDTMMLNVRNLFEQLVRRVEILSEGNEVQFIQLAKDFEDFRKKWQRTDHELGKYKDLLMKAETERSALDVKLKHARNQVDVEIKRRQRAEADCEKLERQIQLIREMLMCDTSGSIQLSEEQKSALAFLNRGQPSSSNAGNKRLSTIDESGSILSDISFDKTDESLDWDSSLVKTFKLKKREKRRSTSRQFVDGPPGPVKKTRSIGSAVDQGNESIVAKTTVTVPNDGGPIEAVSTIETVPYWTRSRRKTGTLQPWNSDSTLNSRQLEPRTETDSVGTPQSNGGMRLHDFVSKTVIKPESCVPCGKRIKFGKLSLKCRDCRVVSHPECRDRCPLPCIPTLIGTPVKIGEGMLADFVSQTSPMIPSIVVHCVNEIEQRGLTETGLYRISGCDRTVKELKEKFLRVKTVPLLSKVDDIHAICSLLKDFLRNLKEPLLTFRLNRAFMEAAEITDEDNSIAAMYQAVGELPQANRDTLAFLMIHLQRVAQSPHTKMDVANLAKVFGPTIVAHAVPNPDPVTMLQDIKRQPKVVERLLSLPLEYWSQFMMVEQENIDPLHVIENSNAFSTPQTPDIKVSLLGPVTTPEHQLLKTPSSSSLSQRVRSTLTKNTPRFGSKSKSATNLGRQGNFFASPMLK

inhibition, inactive:
C=C1CCN([C@@H](CC(C)C)C(=O)NCc2ccc(OC)cc2)S(=O)(=O)c2ccccc21 13.2%
COc1ccc2ccccc2c1C1NC(=O)NC(C)=C1[N+](=O)[O-] (stereo unspecified) 1.63%
CC[n+]1c(/C=C/C=C/N(C(C)=O)c2ccccc2)sc2ccccc21 23.1%
CC[n+]1c(/C=C/c2ccc(OC)c(OC)c2)ccc2ccccc21 11.3%
C[n+]1c(/C=C/c2ccc3c(c2)OCO3)ccc2ccccc21 -4.73%
CN(CCCS(=O)(=O)[O-])c1ccc(/C=C/c2ccc3ccccc3[n+]2C)cc1 9.16%
CN(C)c1ccc(/C=C/c2nc3ccccc3s2)cc1 13.3%
CCN(CC)c1ccc(/C=C/c2ccc3ccc(OC)cc3[n+]2CC)cc1 12.8%
COc1ccccc1N1CCN(C(=O)C(=O)c2cn(CC(=O)N3CCCCCC3)c3ccccc23)CC1 4.2%
Cc1ccc2oc(=O)c3cnn(CC(=O)N(CCCN4CCOCC4)Cc4ccco4)c3c2c1 5.12%
CCCCNC(=O)CCC(=O)Nc1ccc2nc(N3CCN(C)CC3)cc(C)c2c1 11.9%
CCCN(CCC)CCNC(=O)CCC(=O)Nc1ccc2nc(N3CCN(C)CC3)cc(C)c2c1 26.7%
CCN(C(=O)CN1C(=O)c2ccc([N+](=O)[O-])cc2C1=O)C1CCCCC1 -1.26%
COc1cccc(OCC(O)CNC2CCCC2)c1 (stereo unspecified) -1.44%
CCC(CC)CN1C(Nc2ccccc2)=NC[C@@H]1C 1.3%
C=CCc1cc(/C=C2/NC(=O)N(CC(=O)OC)C2=O)cc(OC)c1O 10.1%
NC(=O)NC(=O)CSc1nc(C2CCCCC2)n(-c2ccccc2)n1 3.47%
O=C(CSc1nc(C2CCCCC2)n(-c2ccccc2)n1)NCC(F)(F)F 8.72%
O=C(Nc1nccs1)C1CC(=O)N(CCc2ccc(F)cc2)C1 (stereo unspecified) 6.31%
Nc1nonc1-n1nnc(C(=O)N/N=C/c2cccc(Cl)c2)c1CN1CCCCCC1 3.77%
C=CCOC1COC2C(OCC=C)COC12 (stereo unspecified) 3.53%
COc1ccc(OCCCNCCc2ccccc2)cc1 4.94%
Cc1ccc(OCCCCNC(C)c2ccccc2)c(C)c1 (stereo unspecified) 28.7%
c1ccc(CCNCCOc2ccccc2)cc1 17.6%
CC(=O)NCCOc1cccc2ccccc12 -4.94%
Cc1ccc(S(=O)(=O)N2CC=C(C(=O)NCc3ccccc3)CC2)cc1 6.07%
CC(=O)c1ccc(NC(=O)C[n+]2ccccc2)cc1 10.2%
CCOc1ccc(CCNC(=O)COC(=O)c2cc(OC)c(OC)cc2[N+](=O)[O-])cc1OCC -1.41%
Cc1ccc(NC(=O)CN(C)Cc2nc3ccccc3c(=O)[nH]2)c(Br)c1 4.68%
COCCCNc1nc2cc(OC)c(OC)cc2c2nc(-c3ccccc3)nn12 2.71%
CCOc1cc2nc(-c3ccc(OC)c(OC)c3)nc(NCCCN3CCOCC3)c2cc1OC 18.4%
COCCNc1nc(=S)[nH]c2cc(OC)c(OC)cc12 15.3%
CCOCCCNCc1ccc(OC)c(OC)c1 13.9%
CCCCn1c(N)c(N(CC(C)C)C(=O)CCNC(=O)c2ccccc2Cl)c(=O)[nH]c1=O 6.4%
CCOc1cc(C(=S)N2CCOCC2)ccc1OS(=O)(=O)c1ccc(OC)cc1 3.51%
C[C@@H]1CN([C@H](C)CO)C(=O)CCCn2nncc2CO[C@H]1CN(C)S(=O)(=O)c1ccc2ccccc2c1 12.9%
CCCCNC(=O)Cn1cnc2c(cnn2-c2ccc(C)cc2)c1=O 6.17%
Clc1nssc1=Nc1ccccc1 13.8%
Clc1ccc(N=c2ssnc2Cl)cc1 14.7%
O=C(N/N=C/c1ccc([N+](=O)[O-])o1)c1cc(-c2cccc(Br)c2)nc2ccccc12 -2.15%
Cn1c(=Nc2ccc(N3CCOCC3)cc2)ccc2ccccc21 16.1%
C/C(=N\N=c1/sc2ccccc2n1C)c1ccc(N2CCOCC2)cc1 6.81%
O=[N+]([O-])c1cccc(-c2ccc(C(=S)N3CCN(c4ccc(F)cc4)CC3)o2)c1 5.79%
CN(C)c1ccc2nsnc2c1[N+](=O)[O-] 7.42%
Cc1ccc2nsnc2c1NC(=O)c1ccc([N+](=O)[O-])cc1 14.4%
Cc1ccc(-c2cn3c(n2)SCC3)cc1 14.4%
Brc1ccc(-c2cn3c(n2)SCC3)cc1 15.1%
CCCCNc1c(-c2ccc(SC3CCCCC3)c(OC)c2)nc2ccc(C)cn12 2.06%
O=C(Nc1ncccn1)C1c2ccccc2Oc2ccccc21 2.37%
COc1ccc2nnc(-c3ccccc3)n2n1 10.9%
COC(=O)c1ccc(Oc2ccc3nnc(C)n3n2)cc1 -0.14%
CC(=O)Nc1ccc2sc(NC(=O)CN3CCOCC3)nc2c1 7.43%
CCCCc1cc(=O)oc2cc(OCC(=O)Nc3ccccn3)ccc12 11.4%
Cc1ccn2c(C(C)O)nnc2c1 (stereo unspecified) 11.7%
c1ccn2c(Cc3nnc4ccccn34)nnc2c1 3.25%
CSc1nc(=O)n2cccc(C)c2n1 0.29%
Cc1cccn2c(N)c(-c3ccccc3)nc12 7.39%
Cc1ccn2c(=O)cc(C)nc2c1 -1.02%
Fc1ccc(-c2nnc3ccccn23)cc1 0.86%
O=C(CCC(=O)N1CCOCC1)NCCc1ccccc1 0.87%
CCN(CC(=O)Nc1ccc(NC(C)=O)cc1)C(=O)c1ccc2c(c1)S(=O)(=O)N=C1CCCCCN12 1.15%
CCOc1ccccc1NC(=S)N1CCCCCC1 5.32%
CCOC(=O)C(C#N)=C1CCN(Cc2ccccc2)CC1 11.1%
CCOC(=O)/C(C#N)=C1/C=Cc2ccccc2N1CC 12.8%
CCCCN1C(=O)/C(=C(/C#N)C(N)=O)c2ccccc21 10.6%
CCOC(=O)/C(C#N)=C1/C=CN(Cc2ccccc2)C=N1 6.15%
Cc1ccc(C(=O)NC(NCc2ccco2)C(Cl)(Cl)Cl)cc1 (stereo unspecified) 2.01%
O=C(NCCCN1CCCC1)c1ccc2c(c1)N(Cc1ccccc1)CCS2 -3.35%
O=C(COC(=O)CCc1c[nH]c2ccccc12)NCc1ccccc1 4.56%
COCCNC(=S)N(Cc1cc2cc(C)ccc2n2nnnc12)C1CCCC1 1.01%
COc1ccc(C(=O)NC(=S)N(C)Cc2ccccc2)cc1Br 3.69%
Cc1nc2scc(C)n2c(=O)c1S(=O)(=O)N1CCN(c2ccc(F)cc2)CC1 5.64%
Cc1nc2scc(C)n2c(=O)c1S(=O)(=O)N1CCN(c2ccccc2)CC1 1.78%
O=CN(/C=C1\Sc2ccccc2C1=O)Cc1ccccc1 10%
Cc1sc2ncnc(N/N=C/c3cccc(O)c3)c2c1C 20.2%
Cc1sc2ncnc(Nc3ccccc3)c2c1C 4.64%
COc1ccc(/C=N/Nc2ncnc3sc(C)c(C)c23)cc1 11.8%
Cc1ccc(Nc2ncnc3sc(C)c(C)c23)cc1 18.3%
COCCOc1cc(NC(=O)CS(=O)(=O)CC(=O)N(C)C)c(Cl)cc1Cl -10.1%
O=C(Nc1cccc(Cl)c1)C1C2C=CC3(O2)C1C(=O)N(CCN1CCCCC1)C3C(=O)NC1CCCCC1 (stereo unspecified) 4.26%
CCN(CC)C(=O)CN(c1ccc(C)cc1)S(=O)(=O)c1ccc(SC)cc1 3.34%
COc1ccc(C2CC(=O)Nc3ccccc3S2(=O)=O)cc1OC (stereo unspecified) 11.4%
O=C(Nc1cccc(C(=O)Nc2ccccc2F)c1)c1ccccc1 -9.87%
CN(C)c1ccc(/C=C/C(=O)c2cccnc2)cc1 10.2%
CN(C)c1ccc(/C=C/c2ccncc2)cc1 16.4%
O=C(CSc1ccc2nnc(-c3cccnc3)n2n1)Nc1ccccc1C(F)(F)F 6.49%
Oc1ccc(Cl)cc1/C=N/c1nccs1 3.22%
Oc1cccc(C=Nc2cccc3ccccc23)c1O -2.71%
CCN(CC)c1ccc(N=Cc2cc(Br)ccc2O)cc1 10.9%
Cc1cccc(C=Nc2ccc3c(c2)oc2ccccc23)c1O 25.6%
Oc1ccc(Cl)cc1C=Nc1ccccc1Br 4.11%
OCC(CO)(CO)N=Cc1cc(Br)ccc1O 8.85%
COc1ccccc1-c1nnc(SCC(=O)Nc2ccc(S(N)(=O)=O)cc2)n1C 7.69%
C[C@H](CO)N1C[C@H](C)[C@H](CN(C)C(=O)Nc2ccc(C(C)(C)C)cc2)OCc2cnnn2CCCC1=O -5.61%
COc1ccc(OC)c(S(=O)(=O)NCC(=O)NC2CCCc3ccccc32)c1 (stereo unspecified) 6.06%
O=C(Nc1ccc2c(c1)OCO2)C1CCCN1C(=O)OCc1ccccc1 (stereo unspecified) 6.44%
C=CCN(CC=C)CCOc1ccc(OC(C)C)cc1 26.4%
COc1ccc2c(c1)c(C(=O)N/N=C/c1cccc(O)c1)c(C)n2C 16.9%
COc1ccc2nc(C)cc(SCC(=O)N/N=C/c3ccc(O)cc3O)c2c1 17.7%
COc1ccc2c(c1)c(C(=O)N/N=C/c1ccc(OC)c(OC)c1)c(C)n2C -2.93%
COc1ccc2nc(C)cc(SCC(=O)N/N=C/c3ccccc3)c2c1 5.43%
